# Experimental data: PubChem BioAssay AID598 (SRMLSC, 2007)
# Among all 85,000 compounds or so, about 5,100 (6%) were called active. Many of the other results were omitted from the sample, so actives are more common in it than they were. A number with no mark means an inactive call.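 Rule for the calls: active = viability at or below 40%; inactive = viability above 40%.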
# Test: H69AR cell viability reduction – human, 86K library, primary screen (AID 598);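 note: multidrug resistant small cell line overexpressing MRP-1 efflux transporter; 100% = mean luminescence of untreated control wells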
# Conditions: H69AR lung tumor viability, ATP luminescence, 72 h; at 10 µM; stronger effect = lower value
row,SMILES,viability
1,O=c1c2ccccc2nnn1CSc1nnnn1-c1ccccc1,83.4%
2,C/C(=N\NC(=O)c1ccc(C)cc1)C1C(=O)c2ccccc2C1=O,78.5%
3,COc1ccc(Nc2oc(-c3ccccc3Cl)nc2C#N)cc1,14.3% (active)
4,O=C(Nc1ccc2ccccc2c1)Nc1ccc2snnc2c1,7.33% (active)
5,CN(c1nc2ccccc2n2c(-c3ccco3)nnc12)S(=O)(=O)c1ccccc1,96.1%
6,O=C(NCc1ccc(Cl)c(Cl)c1)c1cccnc1,94.2%
7,CC(C)OC(=O)c1c(NC(=O)c2ccco2)sc2c1CCCC2,109%
8,CCOC(=O)C1CCN(C(=O)Nc2ccc(Cl)cc2)CC1,101%
9,COc1ccc(-c2nnc(SC(C)C#N)o2)cc1 (centres undefined),86.7%
10,CCN1CCN(c2c(Cl)cccc2NC(=O)c2ccc(Br)o2)CC1,90.5%
11,COc1ccc2[nH]c(=O)c(CN(Cc3nnnn3CCc3ccccc3)CC3CCCO3)cc2c1 (centres undefined),67.1%
12,CCCCOc1ccc(Cl)cc1CSc1nncn1N,94%
13,COc1ccc(-c2nnc(SCC(=O)c3ccc4c(c3)OCCO4)o2)cc1,102%
14,COc1cc2c(cc1OC)CN(C(=O)c1cc(=O)c3ccccc3o1)CC2,18.1% (active)
15,Cc1ccc(-c2nc3c(cnn3-c3ccccc3)c(=O)o2)cc1,79.6%
16,Cc1ccc2c(c1)N(CC(=O)N(Cc1ccccn1)Cc1ccco1)C(=O)C(C(C)C)O2 (centres undefined),35% (active)
17,c1ccc(Nc2nc(N3CCOCC3)c3ccccc3n2)cc1,95.8%
18,Cn1nc(-c2ccccc2)c(CSc2cccc(Cl)c2)c1Cl,22% (active)
19,CCOc1ccc(C(=O)NC2CCN(C(=O)Nc3ccccc3OC)CC2)cc1,79%
20,COC(=O)NC1(C(F)(F)F)NC(=O)N(C2CCCCC2)C1=O (centres undefined),103%
21,Cc1ccc(Nc2nnc(SCc3ccccc3)s2)cc1,98.2%
22,N#CCSc1nc2ccccc2c(=O)n1-c1ccccc1,77%
23,CCC(C(=O)NC1CCCC1)N(C(=O)c1snc(C(N)=O)c1N)c1ccc2c(c1)OCCO2 (centres undefined),33.1% (active)
24,CC(=O)N1CCCc2cc(S(=O)(=O)CCC(=O)N3CCN(c4ccccc4)CC3)ccc21,86.6%
25,CCOc1ccccc1NC(=O)C1CCCN(C(=O)Nc2ccccc2)C1 (centres undefined),61.5%

row,SMILES,viability
1,COCCn1c(SCc2nnc(-c3ccc(OC)c(OC)c3)o2)nc2sc3c(c2c1=O)CCC3,51.5%
2,COc1ccc(C(=O)NC(=O)CSc2nnc(-c3ccco3)n2-c2ccccc2)cc1,95.2%
3,Cc1ccccc1-c1nnc(SCC(=O)NCc2ccc3c(c2)OCO3)n1C,91.1%
4,CCOc1ccc(Cn2nnc(C(=O)Nc3ccc(OC)cc3OC)c2N)cc1,76.9%
5,COc1ccc(NC(=O)C(CC(C)C)NS(=O)(=O)c2ccc3c(c2)CCN3C(C)=O)cc1OC (centres undefined),90.6%
6,CCOC(=O)c1ccccc1NS(=O)(=O)c1ccc(OC)cc1,18.2% (active)
7,Cc1cc(=O)[nH]c(SCc2cccc(F)c2)n1,106%
8,COCCNS(=O)(=O)c1cc(Br)ccc1OC,106%
9,CCOC(=O)c1ccc2c(c1)nc(SCC(=O)NC(C)C)n2CC,84%
10,Cn1c(SCC(=O)N2CCCc3ccccc32)nc2ccccc2c1=O,62.9%
11,COc1ccc(Nc2nc(=O)[nH]nc2C)cc1,95.5%
12,CCN(CC)C(=O)CC1(c2ccccc2OC)CCOC(C(C)C)C1 (centres undefined),86.8%
13,CCOc1ccc(C(O)Cc2nc3ccccc3n2C)cc1 (centres undefined),96.6%
14,COc1ccccc1-n1c(CNC(=O)c2ccccc2)nnc1SCC(=O)Nc1nnc(C)s1,108%
15,O=C(c1cccc(C(=O)N2CCN(c3ccc(F)cc3)CC2)c1)N1CCN(c2ccc(F)cc2)CC1,70.1%
16,O=C1c2ccccc2C(=O)N1CCCc1nc(-c2ccccc2)no1,95.5%
17,Cc1cccn2c(=O)c(/C=C(\C#N)S(=O)(=O)c3ccc(Cl)cc3)c(N3CCC(C(N)=O)CC3)nc12,82.2%
18,CCCCCc1ccc(-c2ccc(C(=O)O)cc2)nc1,35.7% (active)
19,COc1ccc2c(c1)cc1n2CCN=C1NN,90.8%
20,COc1ccc(CC(=O)Nc2ccc(-c3nnc(-c4ccc(C)cc4)o3)cc2)cc1,2.28% (active)
21,CCCc1noc2c1/C(=N\O)CCC2,111%
22,CN(C)C(=O)c1cc(Br)ccc1Cl,100%
23,CCOc1ccccc1C(=O)NCc1ccco1,74.1%
24,Cc1cccc(-c2nc3c(c(SCC(=O)N4CCOCC4)n2)CCCC3)c1,70.3%
25,Cc1ccc(-c2cnc(NC(=O)CCC(=O)N(C)Cc3ccccc3)n2C)cc1,100%

row,SMILES,viability
1,Cc1ccc(S(=O)(=O)NCCN2CCOCC2)cc1C,100%
2,CC(C)CC(=O)Nc1cc(C(F)(F)F)ccc1N1CCOCC1,80.6%
3,CCn1c(SCC(=O)Nc2nc3ccc(OC)cc3s2)nnc1-c1ccoc1C,58.8%
4,CC(N=Cc1nc(-c2ccccc2)oc1O)c1ccccc1 (centres undefined),94.3%
5,COc1ccccc1NS(=O)(=O)N(C)C,104%
6,COc1ccc(-c2nn(-c3ccccc3)cc2C(=O)Nc2nccs2)cc1OC,17.2% (active)
7,CCN(CC)C(=O)CSc1nnc(-c2cccc(OC)c2)o1,76.1%
8,COC(=O)c1cc(NC(=O)C2C3C=CC(C3)C2C(=O)O)cc(C(=O)OC)c1 (centres undefined),94.8%
9,Nc1ccc(Nc2ccccc2)cc1,15.3% (active)
10,Cn1c(SCC(=O)NC2CCCCC2)nnc1-c1cc2ccccc2o1,91%
11,CCOC(=O)C1=C(CSc2nnnn2C)N(C)C(=O)NC1c1ccccc1 (centres undefined),93.1%
12,COc1cccc(N=c2oc3c(C)ncc(CO)c3cc2C(N)=O)c1,68%
13,O=C(NCCN1CCN(Cc2ccccc2)CC1)c1cc2c(=O)[nH]c3ccccc3c2s1,1.91% (active)
14,COc1cc(OC)nc(NC(=O)CCl)n1,98.7%
15,CCOC(=O)c1c(N=CN(C)C)c(C#N)c2n1CCCC2,90.8%
16,COc1ccccc1NC(=O)CSc1nnc(C)n1CC1CCCO1 (centres undefined),113%
17,O=C(OCc1ccccc1F)c1ccc2c(c1)OCCO2,91.2%
18,COC(=O)c1cc2nc(-c3ccccc3)cc(C(F)(F)F)n2n1,90.6%
19,O=C1CSC(c2cccc(F)c2)N1c1ccc(O)cc1 (centres undefined),101%
20,Cc1ccc(-c2csc(SCC(=O)Nc3cc(C)on3)n2)cc1,87.9%
21,N#CC1=C(N)N(c2ccccc2)C2=C(C(=O)CCC2)C1c1ccccc1 (centres undefined),40.4%
22,CN1CCN(c2nc3c(c(=O)[nH]c(=O)n3C)n2Cc2cccc3ccccc23)CC1,71.9%
23,COc1ccc(-c2nc(-c3ccccc3)no2)c(OC)c1,69.4%
24,CS(=O)(=O)N(CC(=O)N1CCN(c2ccc(F)cc2)CC1)C1CCCCC1,92%
25,CC(C)(C)n1nnnc1C(c1ccc(Cl)cc1)N1CCSCC1 (centres undefined),82.5%

row,SMILES,viability
1,COc1ccc(C2CC(c3ccccc3)Nc3ncnn32)cc1 (centres undefined),90.5%
2,Cc1ccc(NC(=O)Nc2ccc3oc(C)nc3c2)cc1,74.5%
3,CC1Cc2ccccc2N1C(=O)CSc1nc2ccccc2o1 (centres undefined),74.2%
4,c1ccc(-n2ncc3c2ncn2c(CSc4nc5ccccc5s4)nnc32)cc1,5.83% (active)
5,COCCNC(=O)C(c1ccc(C)o1)N(Cc1cccs1)C(=O)c1snc(C(N)=O)c1N (centres undefined),91.2%
6,O=C(Nc1ccccc1-c1nnn(CC(=O)N2CCCc3ccccc32)n1)c1cccc(Cl)c1,102%
7,CC[C@]1(O)CC2CN(CCc3c([nH]c4ccccc34)[C@@](C(=O)OC)(c3cc4c(cc3OC)N(C=O)[C@H]3[C@@](O)(C(=O)OC)[C@H](OC(C)=O)[C@]5(CC)C=CCN6CC[C@]43[C@@H]65)C2)C1 (some centres undefined),31.9% (active)
8,CCCn1c(SCC(=O)Nc2cccc(C(=O)OCC)c2)nnc1-c1ccoc1C,78.9%
9,Oc1ccc(-c2onc3ccc(Cl)cc23)cc1,98.2%
10,Cn1c(-c2ccco2)nc2cc3ccccc3cc21,37.4% (active)
11,O=C(O)CSc1nccn1-c1cccc(Cl)c1,88.9%
12,O=C(NC1CCCCC1)n1c(=O)oc2cc(S(=O)(=O)N3CCCCC3)ccc21,60.7%
13,Clc1ccc(C2=CSC3=Nc4cccc5cccc(c45)N23)cc1,27.7% (active)
14,CCN(c1ccccc1)S(=O)(=O)c1ccc(NC(=O)C(C)(C)C)cc1,34.8% (active)
15,CN1CCN(C(=O)Cn2c(C(F)(F)F)nc3ccccc32)CC1,96.4%
16,FC(F)(F)c1nnc2ccc(N3CCN(c4ccccc4)CC3)nn12,92.5%
17,Cc1ccsc1C(C(=O)NC1CCCCC1)N(C(=O)Cc1cccs1)C1CC1 (centres undefined),25.5% (active)
18,CCNC(=O)c1sccc1-n1cccc1,103%
19,O=C(CSc1c2c(nc3ccc(Cl)cc13)CCCC2)NCc1ccco1,7.34% (active)
20,CCCn1nnc(NC(=O)COc2ccc(CC)cc2)n1,95.5%
21,O=C(Nc1ccc2c(c1)OCCO2)C(c1ccc(F)cc1)N1CCCCC1 (centres undefined),99.9%
22,CC1(C)COC(c2cccn2Cc2ccccc2Cl)=N1,104%
23,CCCCN(CCCC)C(=O)CCS(=O)(=O)c1ccc2c(c1)n(C)c(=O)c(=O)n2C,70.2%
24,O=C(O)CCC(=O)NCc1ccc(C(=O)O)cc1,96%
